Measurements from PubChem BioAssay AID1159580 (chemical genetic matrix, 2015).
Where “and” joins values, the source holds several entries; their conditions need not be identical. Identical values can stand only once. The whole screen tested about 5,500 compounds, of which about 2,000 (36%) were called active. About 18% were inconclusive and are not listed. Cut-off read from the data, not from the text of the source: active = normalized growth mostly below about 0.91 (no sharp cut-off); inconclusive = no clear call, values can overlap the other calls; inactive = mostly above about 0.92. This is one part of the list.

Assay: chemical genetic growth profiling, strain panel (AID 1159580);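 note: tested at 20 µM; growth read once vehicle control cultures reached saturation at 30 °C; 1 = growth at the plate median or of vehicle wells; lower values mean less growth of the strain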
Settings: S. cerevisiae deletion strains, growth OD

Measured: normalized growth

COc1ccc(CN(CCN(C)C)c2ccccn2)cc1
inactive: locus YAL013W, strain DEP1, hits give low values 0.971 | locus YAL021C, strain ccr4, hits give low values 1.01 | locus YAL026C, strain drs2, hits give low values 1.03 | locus YAL030W, strain snc1, hits give low values 0.999 | locus YAL040C, strain CLN3, hits give low values 0.955 | locus YBL061C, strain skt5, hits give low values 1.01 | locus YBR009C, strain hhf1, hits give low values 0.986 | locus YBR021W, strain FUR4, hits give low values 0.995 | locus YBR023C, strain chs3, hits give low values 1.03 | locus YBR171W, strain sec66, hits give low values 1.02 | locus YBR229C, strain ROT2, hits give low values 0.991 | locus YBR231C, strain swc5, hits give low values 1.02 | locus YBR279W, strain paf1, hits give low values 1.01 | locus YCL011C, strain gbp2, hits give low values 1.03 | locus YCL016C, strain dcc1, hits give low values 1.03 | locus YCL029C, strain bik1, hits give low values 0.989 | locus YCL061C, strain MRC1 (second series), hits give low values 0.986 | locus YCL069W, strain vba3, hits give low values 1.01 | locus YCR088W, strain abp1, hits give low values 1.02 | locus YDL005C, strain med2, hits give low values 1.03 | locus YDL035C, strain GPR1, hits give low values 0.996 | locus YDL040C, strain nat1, hits give low values 1.01 | locus YDL074C, strain BRE1, hits give low values 1.01 | locus YDL101C, strain DUN1, hits give low values 0.993 | locus YDL134C, strain PPH21, hits give low values 0.995 | locus YDL185W, strain tfp1, hits give low values 0.951 | locus YDL192W, strain arf1, hits give low values 0.978 | locus YDR001C, strain nth1, hits give low values 1.01 | locus YDR069C, strain doa4, hits give low values 1.01 | locus YDR101C, strain arx1, hits give low values 0.982 | locus YDR137W, strain rgp1, hits give low values 1.04 | locus YDR150W, strain NUM1, hits give low values 1.02 | locus YDR159W, strain sac3, hits give low values 0.992 | locus YDR162C, strain NBP2, hits give low values 0.992 | locus YDR195W, strain ref2 0.966 | locus YDR297W, strain sur2, hits give low values 1.01 | locus YDR318W, strain mcm21, hits give low values 0.989 | locus YDR334W, strain swr1, hits give low values 1 | locus YDR335W, strain msn5, hits give low values 1.03 | locus YDR363W, strain ESC2, hits give low values 1 | locus YDR388W, hits give low values 0.998 | locus YDR392W, strain spt3, hits give low values 1.04 | locus YDR502C, strain sam2, hits give low values 0.979 | locus YEL003W, strain gim4, hits give low values 1.02 | locus YEL037C, strain rad23, hits give low values 1.01 | locus YEL061C, strain CIN8 (second series), hits give low values 1.02 | locus YEL061C, strain CIN8, hits give low values 0.999 | locus YER002W, strain NOP16, hits give low values 1 | locus YER015W, strain faa2, hits give low values 1.03 | locus YER016W, strain bim1, hits give low values 1.02 | locus YER110C, hits give low values 0.968 | locus YER111C, strain swi4, hits give low values 1.01 | locus YER155C, strain BEM2 (second series), hits give low values 1.02 | locus YER155C, strain BEM2, hits give low values 0.983 | locus YER167W, strain BCK2, hits give low values 1 | locus YFR010W, strain ubp6, hits give low values 1 | locus YGL078C, strain dbp3, hits give low values 0.998 | locus YGL086W, strain mad1, hits give low values 0.988 | locus YGL167C, strain pmr1, hits give low values 1.02 | locus YGL173C, strain kem1, hits give low values 1.02 | locus YGL227W, strain vid30, hits give low values 1.01 | locus YGL240W, strain doc1, hits give low values 0.991 | locus YGL248W, strain PDE1, hits give low values 0.999 | locus YGL253W, strain hxk2, hits give low values 1.03 | locus YGR078C, strain PAC10, hits give low values 0.983 | locus YGR135W, strain pre9, hits give low values 0.988 | locus YGR229C, strain SMI1, hits give low values 1.01 | locus YGR252W, strain gcn5, hits give low values 1.12 | locus YHR013C, strain ard1, hits give low values 1.08 | locus YHR027C, strain rpn1, hits give low values 1.02 | locus YHR030C, strain SLT2, hits give low values 0.992 and 1.05 | locus YHR079C, strain IRE1 (second series), hits give low values 0.987 | locus YHR079C, strain IRE1, hits give low values 1.06 | locus YHR094C, strain hxt1, hits give low values 0.981 | locus YHR129C, strain ARP1, hits give low values 1 | locus YHR142W, strain chs7, hits give low values 1.05 | locus YHR200W, strain rpn10, hits give low values 0.993 | locus YIL066C, strain RNR3, hits give low values 0.995 | locus YIL073C, strain SPO22, hits give low values 0.916 | locus YIL125W, strain kgd1, hits give low values 0.973 | locus YIR030C, strain dcg1, hits give low values 0.99 | locus YJL092W, strain hpr5, hits give low values 1.02 | locus YJL095W, strain BCK1 (second series), hits give low values 1 | locus YJL095W, strain BCK1, hits give low values 1.01 and 1.03 | locus YJL115W, strain asf1, hits give low values 1.02 | locus YJL129C, strain trk1, hits give low values 1.03 | locus YJL134W, strain LCB3, hits give low values 0.989 | locus YJL154C, strain vps35, hits give low values 1.02 | locus YJL164C, strain tpk1, hits give low values 1.02 | locus YJL166W, strain qcr8, hits give low values 1.01 | locus YJL168C, strain set2, hits give low values 0.993 | locus YJL187C, strain SWE1 (second series), hits give low values 0.985 | locus YJR043C, strain POL32, hits give low values 1.01
